Screening results: PubChem BioAssay, National Center for Advancing Translational Sciences (NCATS)
A selection: hits, their analogues and other compounds. The true share with any hit is near 8%.
Lassa entry inh – qHTS for Inhibitors of binding or entry into cells for Lassa Virus; 300,000 tested, 1.2% active; Lassa virus pseudotype entry inhibition, cell reporter; Potency, µM (highest dose often 37.9 µM), without a hit: top-dose activity change, negative = inhibition, most hits filed as inhibitors; AID 540256, 2011; calls by dose curve; tested in HEK293 cells; note: potency is the fitted concentration of half-maximal effect; % is set by controls: 0 for no effect and ±100 for the full control effect; nearly all actives have a fitted effect of over 50% in size
FMDV inh – High Throughput Screening for Foot and Mouth Disease Virus Antivirals. FMDV antiviral cell-based qHTS. Potency, µM (series often up to 57.9 µM), inactives show at the highest dose activity change, negative = inhibition, hits mostly inhibitors. 410,000 tested, 1.2% active; calls by dose curve; tested in HEK293T cells; note: read-out not given here; potency is the fitted concentration of half-maximal effect; % is set by controls: 0 for no effect and ±100 for the full control effect; nearly all actives have a fitted effect of over 45% in size
HCV inhibitor – qHTS Assay for Inhibitors of Hepatitis C Virus (HCV); Huh7.5.1 HCVcc-Cre infection, luciferase reporter, 44 h; Potency, µM (titrated, usually from 41.8 µM), without a hit: at the highest dose activity change, negative = inhibition, usual class: inhibitors; 340,000 tested, 3.4% active; AID 651820, 2012; active = well fitted inhibition curve with a large enough effect; inconclusive = small, poorly fitted or top-dose-only effect, or another doubt; inactive = no such curve, though single readings can be large or run the other way; note: potency is the fitted concentration of half-maximal effect; % is set by controls: 0 for no effect and ±100 for the full control effect
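A cell-based infection assay in which seeded cells (1,000 per well) receive test compound after 4 h, are inoculated with HCVcc-Cre at approximately 0.5 moi, and are incubated 44 h before luminescence detection.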
HCMV inh – qHTS Assay for inhibitors of the human cytomegalovirus (HCMV). HFF cells, HCMV-luciferase reporter, 72 h; hits give low values. activity change, negative = inhibition, % at 57.5 µM. 410,000 tested, 4.5% active. AID 1259415, 2018; in the data active = activity change below about -60%; inconclusive = no clear call, values can overlap the other calls; inactive = above about -39%; note: % is set by controls: 0 for no effect and ±100 for the full control effect
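Cell-based, HFFs, 1000 cells/well, 16 h 37C; cpds in DMSO + HCMV-luc, MOI 1 PFU/cell; 72 h 37C; OneGlo luminescence after 5 min RT; norm. to buffer vs Salinomycin 10uM.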
SARS PLpro yeast – qHTS of Yeast-based Assay for SARS-CoV PLP; S. cerevisiae expressing SARS-CoV PLpro, growth rescue; Potency, µM (titrated, usually from 32.9 µM), inactives show at the highest dose activity, positive = growth rescue, hits mostly activators; 330,000 tested, 0.19% active; AID 485353, 2010; calls by dose curve; note: potency is the fitted concentration of half-maximal effect; 0% is about no effect; nearly all actives have a fitted effect of over 55% in size
MARV entry inh – qHTS for inhibitors of binding or entry into cells for Marburg Virus | 300,000 tested, 1.8% active | Marburg virus pseudotyped entry inhibition, cell reporter | AID 540276, 2011 | Potency, µM (doses to about 37.8 µM), without a hit: at the highest dose activity change, negative = inhibition, most hits filed as inhibitors; calls by dose curve; tested in HEK293 cells; note: potency is the fitted concentration of half-maximal effect; % is set by controls: 0 for no effect and ±100 for the full control effect
* marks the source's active call; other numbers are inactive results; ? = inconclusive; . = not tested or not shown; + = active, no number; ! = a repeat was not active; [ ] = dose if it differs, or a comment.

SMILES	Lassa entry inh	FMDV inh	HCV inhibitor	HCMV inh	SARS PLpro yeast	MARV entry inh
C/C(CC1CC(C)OC1=O)=N\NC(N)=S (centres undefined)	.	7%	4%	23	?	.
CC1=C(C(=O)Nc2ccc(Cl)cc2)C(C(C)C)n2nc(SCc3cccc(C)c3)nc2N1 (centres undefined)	4%[46.1 µM]	-1%	.	9	.	5%[46.1 µM]
O=C(CN1CCCC(O)C1)N1c2ccccc2Sc2ccc(C(F)(F)F)cc21 (centres undefined)	-21%	?	0%	20	3%	-2%
COc1cc2cccc(OC)c(=O)c2c(O)c1OC	-1%[46.1 µM]	7%	5%	147	-1%	23%[46.1 µM]
COc1ccc(CCn2c(N)c(C(=O)NCc3ccco3)c3nc4ccccc4nc32)cc1OC	?	.	?	.	1%	?
Cc1cccc(S(=O)(=O)Nc2ccc(-c3cn4ccccc4n3)cc2)c1	?	-4%	9%	-3	-14%	-2%
COc1cccc(NC(=O)CSC2=C(C#N)C(c3ccco3)C3=C(CCCC3=O)N2)c1 (centres undefined)	13µM*	14%	?	46	-3%	-7%
CN1CCN(c2ncc3nc(-c4ccc(Cl)cc4)c(=O)n(C)c3n2)CC1	.	6%	.	.	.	.
Cc1nc2c(-c3ccc(F)cc3)cnn2c(N)c1-c1ccc(F)cc1	-23%[46.1 µM]	?	?	-76*	0%	5µM*
CCOC(=O)Cn1c2ccccc2c2nc3ccccc3nc21	8%	-7%	7%	37	2%	1%[46.1 µM]
CCCc1nnc(NC(=O)c2nc(S(=O)(=O)Cc3ccc(C)cc3)ncc2Cl)s1	?	35µM*	?	-107*!	1%	-2%[46.1 µM]
Cc1cc(Cl)ccc1NC(=O)c1cc2ccccn2n1	?	-5%	.	53	.	.
CCOC(=O)c1ccc2ncc(C(=O)OCC)c(NCCN(C)C)c2c1	.	-23%	?	15	.	.
CN(C)C(=O)Oc1ccnc2cc(Cl)ccc12	14%	-12%	-7%	+	1%	1%[46.1 µM]
COCc1c(C(=O)N2CCN(C3CCCCC3)CC2)cnn1-c1ncc(C)c(-c2cccs2)n1	.	-1%	.	.	.	.
O=C1CC(C(=O)N2CCCC(c3nc(-c4ccncc4)ncc3-c3ccccc3)C2)C2(CCCCC2)O1 (centres undefined)	.	-4%	.	.	.	.
COc1cc(OC)cc(-c2nnc(SCC(=O)N(Cc3ccccc3)C(C)(C)C)o2)c1	-13%	-6%	-29%	-71*	-1%	?
Cc1ccc(CNC(=O)Cn2ccn(-c3cc(C)cc(C)c3)c(=O)c2=O)cc1	15%[46.1 µM]	23%	.	?	.	.
CN(Cc1ccccc1)C(=O)C(=O)c1c[nH]c2ccccc12	.	52%	.	-70*	.	.
CCCc1ccc(-c2cc(C(=O)N3CCN(c4ccccn4)CC3)c3ccccc3n2)cc1	.	?	?	-64*	-1%	.
COc1ccc(CCNC(=O)C(NS(=O)(=O)c2cccc3nsnc23)C(C)C)cc1OC (centres undefined)	.	10µM*	-2%	-8	?	.
CCN(C(=O)Cn1nc(Cc2cccnc2)c2ccccc2c1=O)c1cc(C)ccc1C	-7%[46.1 µM]	-18%	.	?	.	-27%[46.1 µM]
Cc1ccc(C(=O)Nc2cc(-c3nc4ncccc4o3)ccc2C)c(C)c1	0%[46.1 µM]	-4%	.	4	.	2%[46.1 µM]
O=C(c1ccc(COc2ccc3c(c2)CCC3)o1)N1CCN(c2ccccc2)CC1	?	.	-27%	26	.	19%
CC(=O)OC(C)(C)/C=C/C(=O)[C@](C)(O)C1[C@H](O)C[C@@]2(C)C3CC=C4C(C=C(O[C@@H]5O[C@H](CO)[C@@H](O)[C@H](O)[C@H]5O)C(=O)C4(C)C)[C@]3(C)C(=O)C[C@]12C (some centres undefined)	.	0%	-48%[8.37 µM]	-86*	5%	.
O=C(c1ccco1)N1CCN(C(=O)c2ccc(COc3ccc4c(c3)CCC4)o2)CC1	14µM*	?	?	-16	0%	?
C/C(=N/OCC(=O)NCCCCCCNC(=O)CO/N=C(/C)c1cccs1)c1cccs1	?	-18%	22µM*	?	23%	?
C[C@H]1COC(=O)[C@@H](Cc2ccc(F)cc2)C/C=C\C[C@@H](CC(=O)NCCO)C(=O)N1	.	-19%	3.5µM*	-5	-9%	.
CCOc1ccc(S(=O)(=O)Nc2ccc(C(=O)N(CC)CC(=O)NCc3cccs3)cc2)cc1	.	-13%	.	-72*	.	.
COc1ccc(-c2nn(-c3ccccc3)cc2C(=O)O)cc1N	.	-22%	15%	1	-6%	.
